The text below walks through data of PubChem BioAssay AID722 (NMMLSC, 2007).

The inhibition is the relative decrease from the control value, in per cent.

Out of some 1,300 compounds screened, about 40 (3%) were called active. Cut-off read from the data, not from the text of the source: active = inhibition above about 30%; inactive = the rest. The sample as a whole holds a higher share of actives than the screen did.

The target of this experiment is fMet-Leu-Phe receptor (Homo sapiens) (UniProt P21462). Put plainly: FPR1 fluorescent ligand binding inhibitors, primary screen, cell-based, flow cytometry, SAR analysis (AID 722). The following applies: FPR-expressing cells, stronger effect = higher value, concentration not given here. On the technique in general: A flow cytometer gives signals particle by particle.
fMet-Leu-Phe receptor (Homo sapiens), sequence (P21462 whole entry, looked up): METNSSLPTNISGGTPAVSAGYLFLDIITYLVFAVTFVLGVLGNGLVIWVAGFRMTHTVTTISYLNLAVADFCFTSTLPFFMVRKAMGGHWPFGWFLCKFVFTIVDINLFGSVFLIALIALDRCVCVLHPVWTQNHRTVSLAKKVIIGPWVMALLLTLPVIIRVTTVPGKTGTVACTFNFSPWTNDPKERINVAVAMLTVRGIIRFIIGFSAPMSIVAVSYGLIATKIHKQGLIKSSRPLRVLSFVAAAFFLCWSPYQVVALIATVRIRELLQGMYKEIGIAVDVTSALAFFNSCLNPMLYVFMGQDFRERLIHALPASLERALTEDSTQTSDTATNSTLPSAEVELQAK
With `CCOc1ccc(/C(O)=C2\C(=O)C(=O)N(CCN3CCOCC3)C2c2ccc(Br)cc2)c(C)c1` (stereo not drawn), the inhibition was -1.7% (inactive).
As for `O=C1C(=O)N(Cc2cccnc2)C(c2ccccc2Cl)/C1=C(\O)c1ccccc1` (stereo not drawn), the inhibition is 1.8% (inactive).
For the molecule `O=C(c1ccccc1)N(Cc1ccco1)Cc1ccccc1Cl`, the inhibition is -5% (inactive).
As for `O=C1CC(c2cccc(F)c2)C2=C(CC(c3cccs3)CC2=O)N1` (stereo not drawn), the figure is -6.6% (inactive).
As for `CCOc1ccc(C2/C(=C(/O)c3ccccc3)C(=O)C(=O)N2CCO)cc1` (stereo not drawn), the figure is 1.5% (inactive); as for `COc1ccc(C2/C(=C(\O)c3ccc(F)cc3)C(=O)C(=O)N2c2nnc(C)s2)cc1` (stereo not drawn), 4.6% (inactive); as for `COc1ccccc1C1CC(c2ccccc2)=NN1C(=O)c1ccccc1` (stereo not drawn), 0% (inactive).
Consider `CCOC(=O)c1c(NC(=O)c2cccc(Br)c2)sc(C)c1C`, for which the inhibition was -4.3% (inactive).
As to `CCOC(=O)C1NN=C(C(=O)c2ccccc2)C1c1ccccc1` (stereo not drawn), the inhibition is -1% (inactive).
Next, `Fc1cccc(-c2nn(CN3CCCCC3)c(=S)n2-c2ccccc2)c1`: 4.7% (inactive).
Next, `O=C(C1=C(O)C(=O)N(CCCn2ccnc2)C1c1ccc(Cl)cc1Cl)c1ccco1` (stereo not drawn): 1.7% (inactive).
`Cc1ccccc1NC(=S)N(Cc1ccco1)C(C)c1ccccn1` (stereo not drawn): the inhibition was -1% (inactive).
With `CCOc1ccc(C2/C(=C(/O)c3ccc(Cl)cc3)C(=O)C(=O)N2c2ccc(C)c(Br)c2)cc1` (stereo not drawn), the inhibition was -0.6% (inactive).
On to `COc1ccc(-c2c(C)[nH]n3c(=O)c(Cc4ccccc4)c(C)nc23)cc1`, for which the inhibition is 6.3% (inactive).
As to `COCCCN1C(=O)C(=O)/C(=C(/O)c2ccccc2)C1c1ccc(C(C)C)cc1` (stereo not drawn), the inhibition is 54.4% (active).
With `Cc1nc2c(C(=O)N3CCCCC3)c[nH]n2c(=O)c1Cc1ccccc1F`, the inhibition is -4.3% (inactive).
As for `COc1ccc(/C(O)=C2/C(=O)C(=O)N(CCCn3ccnc3)C2c2cccc(OC)c2)cc1` (stereo not drawn), the inhibition is -6.1% (inactive).
For the molecule `O=C1C(=O)N(CCN2CCOCC2)C(c2cccc(Br)c2)/C1=C(\O)c1ccccc1` (stereo not drawn), the inhibition is 1.8% (inactive).
As for `Cc1ccc(CN(Cc2ccco2)C(=O)c2cccc(C)c2)cc1`, the inhibition is -4.5% (inactive).
For `COc1ccccc1C1/C(=C(\O)c2ccc(C)cc2)C(=O)C(=O)N1Cc1cccnc1` (stereo not drawn), the inhibition was -4.4% (inactive).
`O=C(C1=C(O)C(=O)N(CCc2ccccc2)C1c1ccc([N+](=O)[O-])cc1)c1cccs1` (stereo not drawn): the inhibition is -7.4% (inactive).
As for `CCN(C(=O)c1noc2c1CCCCC2)c1cccc(C)c1`, the figure is -6.2% (inactive); as for `COc1ccc(C2SCC(=O)N2c2ccc(Br)cc2)cc1` (stereo not drawn), 1.9% (inactive); as for `O=C(C1=C(O)C(=O)N(CCCn2ccnc2)C1c1cccnc1)c1cc2ccccc2o1` (stereo not drawn), 40.4% (active).
On to `COc1ccc(C2C(C(=O)c3ccco3)=C(O)C(=O)N2CCN2CCOCC2)cc1` (stereo not drawn), for which the inhibition was 2.9% (inactive).
In the case of `COc1ccc(C2C(C(=O)c3cccs3)=C(O)C(=O)N2CCCn2ccnc2)cc1` (stereo not drawn), the inhibition is 42.2% (active).
With `COc1cccc(C2C(C(=O)c3cc4ccccc4o3)=C(O)C(=O)N2CCCN(C)C)c1` (stereo not drawn), the inhibition was -4.2% (inactive).
As for `COCCCN1C(=O)C(=O)/C(=C(/O)c2ccccc2)C1c1ccc(Cl)cc1` (stereo not drawn), the figure is 0.5% (inactive); as for `O=C1C(=O)N(CCN2CCOCC2)C(c2ccc(Cl)cc2)/C1=C(\O)c1ccc(F)cc1` (stereo not drawn), -8.1% (inactive); as for `CCOC(=O)c1c(NC(=O)c2ccc(Cl)cc2)sc(C)c1C`, -1% (inactive).
On to `CCOC(=O)c1c(NC(=O)Cc2ccccc2)sc2c1CCCCC2`, for which the inhibition was -0.4% (inactive).
Next, `Cn1c(NCCO)nc2c1c(=O)n(Cc1ccc(F)cc1)c(=O)n2C`: -9.2% (inactive); `COC(=O)c1sc(N2C(=O)C(O)=C(C(=O)c3cc4ccccc4o3)C2c2ccc(OC)cc2)nc1C` (stereo not drawn): 3.6% (inactive).
Take `COc1ccc(C2/C(=C(/O)c3ccccc3)C(=O)C(=O)N2Cc2ccccc2)c(OC)c1` (stereo not drawn): the inhibition is -11% (inactive).
With `Cc1ccc(N2C(=O)C(=O)/C(=C(\O)c3ccccc3)C2c2cccc(F)c2)cc1Br` (stereo not drawn), the inhibition is 30.2% (active).
For the molecule `CCOC(=O)c1c(NC(=O)c2cccnc2)sc2c1CCC(C(C)(C)C)C2` (stereo not drawn), the inhibition was -8% (inactive).
With `CCC(C)(C(=O)NC1CCCCC1)N(C)C(=O)Cc1cccs1` (stereo not drawn), the inhibition was -25.1% (inactive).
For `COc1ccc(C2C(C(=O)c3cccs3)=C(O)C(=O)N2CCN2CCOCC2)cc1` (stereo not drawn), the inhibition is 9.7% (inactive).
Take `COc1ccccc1-c1c(C(F)(F)F)oc2cc(OC(=O)c3ccccc3C)ccc2c1=O`: the inhibition is 2.7% (inactive).
As for `Cc1nc2c(-c3ccc(Cl)cc3)c(C(F)(F)F)[nH]n2c(=O)c1Cc1ccccc1`, the inhibition was 50.1% (active).
For `O=C1CC(c2ccccc2C(F)(F)F)C2=C(CC(c3cccs3)CC2=O)N1` (stereo not drawn), the inhibition is 32.3% (active).
Next, `CCOC(=O)c1c(NC(=O)c2cc3ccccc3o2)sc2c1CCC(C)C2` (stereo not drawn): -1.7% (inactive); `COCCN1C(=O)C(=O)/C(=C(/O)c2ccccc2)C1c1ccc(OC)cc1OC` (stereo not drawn): 10.5% (inactive).
With `COc1ccccc1CN1C(=O)c2nccnc2C1=O`, the inhibition is 1.8% (inactive).
With `COc1ccc(C2C(C(=O)c3cccs3)=C(O)C(=O)N2CCN2CCOCC2)c(OC)c1` (stereo not drawn), the inhibition is 62% (active).
As for `CN1C(=O)C2(/C(=C(/O)c3ccc(F)cc3)C(=O)C(=O)N2CCN2CCOCC2)c2ccccc21` (stereo not drawn), the figure is -6.9% (inactive); as for `COc1ccc(-c2c(C(F)(F)F)oc3cc(OC(=O)c4ccc(C)cc4)ccc3c2=O)cc1OC`, -0.2% (inactive); as for `O=C(Oc1ccc2c(=O)c(-c3ccccc3Cl)c(C(F)(F)F)oc2c1)c1cccs1`, 70% (active).
Consider `Cc1cccc(C(=O)N(C(=O)c2cccc(C)c2)c2ncccn2)c1`, for which the inhibition is -8.2% (inactive).
In the case of `O=C(C1=C(O)C(=O)N(CCCN2CCOCC2)C1c1ccco1)c1ccco1` (stereo not drawn), the inhibition was -4.4% (inactive).
For `Cn1c(NCCO)nc2c1c(=O)n(Cc1cccc(F)c1)c(=O)n2C`, the inhibition is 6.7% (inactive).
Consider `CC(C)C(=O)N(Cc1ccco1)S(=O)(=O)c1cccc2cccnc12`, for which the inhibition is 82.2% (active).
As to `Cc1ccc(C2/C(=C(/O)c3ccccc3)C(=O)C(=O)N2Cc2cccnc2)cc1` (stereo not drawn), the inhibition is 5.2% (inactive).
